The values that follow come from PubChem BioAssay (NCATS).

Where “and” joins values, the source holds several entries; their conditions need not be identical. Identical values can stand only once. Inconclusive results are not listed. Calls of active or inactive are those of the source. Unless noted, the call rests on the fitted dose curve.

The nature of experiment [1]: qHTS for Inhibitors of the Functional Ribonucleoprotein Complex (vRNP) of Lassa (LASV) Arenavirus: LASV Primary Screen - GLuc reporter signal (AID 1347082; calls by dose curve; tested in HEK293 reporter line; further: nearly all actives have a fitted effect of over 60% in size). Particulars: LASV minigenome vRNP, Gaussia luciferase reporter; series mostly up to 57.5 µM. A general note: Quantitative high-throughput screening tests each substance at several concentrations.
Experiment [2] can be described thus: qHTS for Inhibitors of the Functional Ribonucleoprotein Complex (vRNP) of Lassa (LASV) Arenavirus: Viability assay - alamar blue signal for LASV Primary Screen (AID 1347083; calls by dose curve; tested in HEK293 reporter line; further: nearly all actives have a fitted effect of over 80% in size). Particulars: cell viability, alamar blue fluorescence (LASV minigenome counter-screen); series mostly up to 57.5 µM.
The nature of experiment [3]: qHTS for Inhibitors of the Functional Ribonucleoprotein Complex (vRNP) of Lymphocytic Choriomeningitis Arenaviruses (LCMV): Viability assay - alamar blue signal for LCMV Primary Screen (AID 1347085; calls by dose curve; tested in HEK293 reporter line; further: nearly all actives have a fitted effect of over 80% in size). Particulars: alamar blue viability counter-screen, LCMV vRNP screen cells; series mostly up to 57.5 µM.
Experiment [4] concerns the target Nucleoprotein (Lymphocytic choriomeningitis virus (strain Armstrong)) (UniProt P09992). The experiment in a line: qHTS for Inhibitors of the Functional Ribonucleoprotein Complex (vRNP) of Lymphocytic Choriomeningitis Arenaviruses (LCMV): LCMV Primary Screen - GLuc reporter signal (AID 1347086). Further: nearly all actives have a fitted effect of over 70% in size. Particulars: LCMV minigenome vRNP cell assay, Gaussia luciferase reporter; series mostly up to 57.5 µM.
Potency means the concentration at half of the fitted maximal effect.

Nucleoprotein (Lymphocytic choriomeningitis virus (strain Armstrong)), sequence (P09992 whole entry, looked up): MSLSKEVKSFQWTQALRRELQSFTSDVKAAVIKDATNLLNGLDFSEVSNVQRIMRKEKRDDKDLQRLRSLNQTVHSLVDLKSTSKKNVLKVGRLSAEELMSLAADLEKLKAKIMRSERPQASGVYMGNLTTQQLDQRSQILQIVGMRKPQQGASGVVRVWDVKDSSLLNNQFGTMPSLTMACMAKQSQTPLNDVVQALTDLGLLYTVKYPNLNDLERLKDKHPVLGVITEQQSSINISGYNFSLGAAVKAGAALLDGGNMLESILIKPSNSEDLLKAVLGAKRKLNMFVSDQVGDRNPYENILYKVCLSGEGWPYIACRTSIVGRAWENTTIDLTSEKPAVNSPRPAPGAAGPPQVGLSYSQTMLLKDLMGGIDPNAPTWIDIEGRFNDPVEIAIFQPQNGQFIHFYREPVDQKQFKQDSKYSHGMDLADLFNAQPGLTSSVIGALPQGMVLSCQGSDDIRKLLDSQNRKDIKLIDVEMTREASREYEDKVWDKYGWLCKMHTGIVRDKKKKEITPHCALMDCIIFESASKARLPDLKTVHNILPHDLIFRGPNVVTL

With `Cc1onc(-c2c(Cl)cccc2Cl)c1C(=O)N[C@@H]1C(=O)N2[C@@H]1SC(C)(C)[C@@H]2C(=O)O`, the Potency result in experiment [1], in experiment [2], in experiment [3] and in experiment [4] was “inactive” each time.
As to `CC[C@@]1(O)C(=O)OCc2c1cc1n(c2=O)Cc2cc3c(CN(C)C)c(O)ccc3nc2-1`, the Potency is 8.63 µM (active) in experiment [1]; 2.82 µM (active) and 1.09 µM (active) in experiment [2]; 1.72 µM (active) in experiment [3]; 2.82 µM (active) and 3.06 µM (active) in experiment [4].
Turning to `Cc1cc2c(s1)Nc1ccccc1N=C2N1CCN(C)CC1`, the Potency entry in experiment [1], in experiment [2], in experiment [3] and in experiment [4] was “inactive” throughout.
For `CC1=C(C(=O)O)N2C(=O)[C@@H](NC(=O)[C@H](N)c3ccccc3)[C@H]2SC1`, the Potency entry in experiment [1], in experiment [2], in experiment [3] and in experiment [4] was “inactive” in each case.
Take `CC(C)[N+](C)(CCOC(=O)C1c2ccccc2Oc2ccccc21)C(C)C`: the Potency result in experiment [1], in experiment [2], in experiment [3] and in experiment [4] was “inactive” throughout.
Take `COc1cc2c(c(OC)c1OC)-c1ccc(OC)c(=O)cc1[C@@H](NC(C)=O)CC2`: the Potency entry in experiment [1], in experiment [2] and in experiment [3] was “inactive” in each case.
Consider `CC(c1cc2ccccc2s1)N(O)C(N)=O` (centres undefined), for which the Potency entry in experiment [1], in experiment [2], in experiment [3] and in experiment [4] was “inactive” each time.
As for `CNCCC(Oc1ccc(C(F)(F)F)cc1)c1ccccc1` (centres undefined), the Potency entry in experiment [1], in experiment [2], in experiment [3] and in experiment [4] was “inactive” each time.
As for `C[C@@H](O)[C@H]1C(=O)N2C(C(=O)O)=C(S[C@@H]3CN[C@H](C(=O)N(C)C)C3)[C@H](C)[C@H]12`, the Potency entry in experiment [1], in experiment [2], in experiment [3] and in experiment [4] was “inactive” throughout.
Regarding `O=C1[C@H](CC[C@H](O)c2ccc(F)cc2)[C@@H](c2ccc(O)cc2)N1c1ccc(F)cc1`, the Potency result in experiment [1], in experiment [2], in experiment [3] and in experiment [4] was “inactive” throughout.
